We go through eight compounds from PubChem BioAssay (Tox21).

Molecules are shown by their SMILES. Values without a mark were called inactive. Records with an inconclusive call do not appear. Calls of active or inactive are those of the source. Unless noted, calls come from the whole dose curve; as a rule, active = well fitted curve in the direction sought with a large enough effect in the repeat runs; inconclusive = weak or mixed curves; inactive = no such curve, though single readings can be large; an effect the other way counts as inactive or inconclusive.

A short description of assay [1]: qHTS assay to identify small molecule agonists of H2AX (AID 1224845; active = well fitted activation curve with a large enough effect in the signal ratio in the repeat runs, not every such curve was filed as active; the % refers to the signal ratio). The method in brief: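 Wild-type CHO-K1 cells plated overnight, then exposed 3 hr at 37C to compounds at 15 concentrations (0.76% DMSO). Lysed, then HTRF anti-pH2AX(S139)-cryptate/anti-H2AX-d2 detection after 24 hr at room temperature; emissions 665 and 620 nm.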
In general terms: qHTS replaces the single test concentration by a dilution series.

Assay [2] can be described thus: qHTS assay to identify small molecule agonists of the hypoxia (HIF-1) signaling pathway (AID 1224846; active = well fitted activation curve with a large enough effect in the signal ratio in the repeat runs, not every such curve was filed as active; the % refers to the signal ratio). The method in brief: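 Compounds from the Tox21 10K library, dissolved in DMSO, are tested for induction of a hypoxia response element–controlled beta-lactamase reporter in ME-180 cells. Exposure lasts 17 hrs at 37C after a 5 hr settling period, followed by CCF4-AM FRET substrate.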

Assay [3] in a line: qHTS assay to identify small molecule antagonists of the estrogen related receptor (ERR) signaling pathway from Tox21 library (AID 1224848). Note: nearly all actives have a fitted effect of over 50% in size. Note: potency is the fitted concentration of half-maximal effect. The method in brief:
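Tox21 10K compounds in DMSO tested for ERR pathway antagonism in NTP's ERR cell line; 18 h, 37 C exposure; ONE-Glo luminescence.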

Assay [4] is described as follows: qHTS assay to identify small molecule agonists of the estrogen related receptor (ERR) signaling pathway from Tox21 library (AID 1224849; calls by dose curve; note: nearly all actives have a fitted effect of over 15% in size). The following applies: ERR reporter cell line, ONE-Glo luciferase, 18 h; at 92.4 µM (top of the series) unless noted. The gist of the method: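 Cells carrying the ERR reporter were plated and allowed to settle for 6 h, exposed to library compounds for 18 h at 37 C, then lysed with ONE-Glo and luminescence measured.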

A short description of assay [5]: qHTS RealTime-Glo MT Cell Viability Assay in HepG2 cells - 24 hour (AID 1224867). Note: nearly all actives have a fitted effect of over 50% in size. The gist of the method:
(§1)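 Cell number in HepG2 cultures estimated from NanoLuc luminescence generated by metabolic reduction of a prosubstrate by living cells. The homogeneous, nonlytic format allowed repeated reads at 0, 8, 16, 24, 32 and 40 h of compound exposure.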

Assay [6] is described as follows: A CellTox Green Cytotoxicity Assay to monitor cytotoxicity in HEK293 cells - 0 hour (AID 1224869). Note: nearly all actives have a fitted effect of over 50% in size. The gist of the method: (§2)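 Cells (HEK293, 600/well) and dye reagent are dispensed together. After 5 h at 37 C, 23 nL compound is pinned in. Plates stay at 37 C for 40 h with fluorescence read at 0h, 8h, 16h, 24h, 32h and 40h.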
Assay [7] is described as follows: qHTS RealTime-Glo MT Cell Viability Assay in HepG2 cells - 40 hour (AID 1224870). Note: nearly all actives have a fitted effect of over 50% in size. The gist of the method:
(§3)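 HepG2 cells mixed with RealTime-Glo MT reagents (NanoLuc plus cell-permeant prosubstrate) were seeded at 600 cells/well, incubated 5 h at 37 C/5% CO2, then pinned with compounds in DMSO; nonlytic luminescence tracked viability during 40 h treatment.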

Assay [8] in a line: A CellTox Green Cytotoxicity Assay to monitor cytotoxicity in HEK293 cells - 40 hour (AID 1224871). Note: nearly all actives have a fitted effect of over 45% in size. The method in brief: as §2
Assay [9] in a line: qHTS RealTime-Glo MT Cell Viability Assay in HEK293 cells - 40 hour (AID 1224874). Note: nearly all actives have a fitted effect of over 50% in size. Note: potency is the fitted concentration of half-maximal effect. The following applies: RealTime-Glo luminescence; max response: stronger effect = lower value. The method in brief:
(§4)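 Real-time viability in HEK293: signal arises when living cells convert a prosubstrate for NanoLuc in the medium, so luminescence tracks viable cell number. Compound (23 nL, DMSO) added 5 h post-seeding; kinetic reads at 0–40 h, 37 C.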

Assay [10] is described as follows: A CellTox Green Cytotoxicity Assay to monitor cytotoxicity in HEK293 cells - 24 hour (AID 1224875). Note: nearly all actives have a fitted effect of over 45% in size. The gist of the method: as §2
Assay [11] in a line: A CellTox Green Cytotoxicity Assay to monitor cytotoxicity in HepG2 cells - 16 hour (AID 1224876). Note: nearly all actives have a fitted effect of over 45% in size. The gist of the method: (§5)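 Cells and non-lytic dye reagent are dispensed together (600 HepG2 cells/well) and incubated 5 h before DMSO compound transfer. Kinetic fluorescence is then recorded in the same wells during 40 h at 37 C.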
Assay [12] is described as follows: qHTS RealTime-Glo MT Cell Viability Assay in HepG2 cells - 32 hour (AID 1224877). Note: nearly all actives have a fitted effect of over 55% in size. The gist of the method:
as §1

Assay [13] can be described thus: A CellTox Green Cytotoxicity Assay to monitor cytotoxicity in HepG2 cells - 40 hour (AID 1224879). Note: nearly all actives have a fitted effect of over 40% in size. Note: potency is the fitted concentration of half-maximal effect. The gist of the method:
as §5

The nature of assay [14]: qHTS RealTime-Glo MT Cell Viability Assay in HEK293 cells - 0 hour (AID 1224880). Note: top concentration of the series differs between compounds; nearly all actives have a fitted effect of over 45% in size. The gist of the method: as §4
Assay [15] is described as follows: qHTS assay to identify small molecule agonists of the hypoxia (HIF-1) signaling pathway - cell viability counter screen (AID 1224844; calls by dose curve; note: nearly all actives have a fitted effect of over 50% in size). The method in brief: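 Cytotoxicity was measured in parallel with the HRE-driven beta-lactamase readout: after 17 hrs of compound exposure at 37C, HRE-bla ME-180 cells received CellTiter-Glo and luminescence was recorded 30 min later.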

The nature of assay [16]: qHTS assay to identify small molecule agonists of H2AX - cell viability counter screen (AID 1224847; calls by dose curve; note: top concentration of the series differs between compounds; nearly all actives have a fitted effect of over 30% in size). The method in brief:
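After overnight plating of 1000 CHO-K1 cells per well, a 15-concentration compound series was applied for 3 hr at 37C. Luminescence from CellTiter-Glo, read following 30 min at room temperature, reflected cell viability.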

Assay [17] in a line: qHTS RealTime-Glo MT Cell Viability Assay in HEK293 cells - 32 hour (AID 1224868). The gist of the method: (§6)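 Homogeneous bioluminescent viability format in HEK293 cells (600 cells/well). Following 5 h at 37 C/5% CO2, 23 nL compound was pintooled; the signal was measured repeatedly during 40 h incubation.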
Assay [18] is described as follows: qHTS RealTime-Glo MT Cell Viability Assay in HEK293 cells - 16 hour (AID 1224872). The method in brief:
as §6

Assay [19] is described as follows: A CellTox Green Cytotoxicity Assay to monitor cytotoxicity in HepG2 cells - 24 hour (AID 1224878). Note: nearly all actives have a fitted effect of over 45% in size. The gist of the method: as §5
A short description of assay [20]: qHTS RealTime-Glo MT Cell Viability Assay in HepG2 cells - 8 hour (AID 1224873). Note: nearly all actives have a fitted effect of over 55% in size. The method in brief: as §3
% is set by controls: 0 for no effect and ±100 for the full control effect.

Turning to `Cc1cccc(Oc2ccccc2)c1`, the Potency result in assay [1], in assay [5], in assay [6], in assay [7], in [8] and in assay [10] was “inactive” in each case. For the same compound, the Potency entry in assay [11], in assay [12] and in [14] was “inactive” in each case. Besides, the result in assay [2] was inactive. The Potency in [3] was 26.6 µM (active); in assay [9], 47.8 µM (active); in [13], 47.8 µM (active). Further, the activity change, positive = activation in assay [4] is -65.1%.
Regarding `CC(C(=O)O)c1ccc(C(=O)c2ccccc2)s1` (stereo unspecified), the Potency result in [15], in [16], in [5], in [17], in assay [6] and in assay [8] was “inactive” each time. Moreover, the Potency entry in [18], in assay [10], in assay [11], in assay [12], in assay [19] and in assay [13] was “inactive” in each case. For the same compound, in assay [14], the Potency result was “inactive”. The max response in assay [9] is 4.65%.
Turning to `O=C(NN1CCCC1)NS(=O)(=O)c1ccc(Cl)cc1`, the Potency result in assay [1], in [16], in [3], in assay [5], in [17] and in assay [6] was “inactive” each time. The Potency result in assay [8], in [18], in assay [20], in assay [10], in assay [12] and in [19] was “inactive” in each case. The Potency result in [13] and in assay [14] was “inactive” throughout. Besides, the call in assay [2] was inactive. Besides, the activity change, positive = activation in assay [4] was 5.66% [at 42.5 µM]. Further, the max response in assay [9] was 15.3%.
With `NCCCN(CCO)CCO`, the Potency entry in [1], in assay [16], in [5], in assay [17], in assay [6] and in assay [7] was “inactive” each time. For the same compound, the Potency entry in assay [8], in [18], in assay [20], in [10], in assay [11] and in assay [12] was “inactive” in each case. Besides, the Potency result in assay [19], in [13] and in [14] was “inactive” in each case. The result in [2] was inactive. Further, the max response in [9] is -7.84%.
As to `O=S1(=O)N=C(O)c2ccccc21`, the Potency result in assay [1], in [16], in assay [5], in assay [17], in assay [6] and in assay [8] was “inactive” each time. Besides, the Potency entry in assay [18], in assay [10], in [11], in assay [12], in [19] and in [14] was “inactive” throughout. Also, the result in [2] was inactive. In assay [9], the max response is 2.61%.
Regarding `CCCCCCCCCCCCCCCCCBr`, the activation (H2AX phosphorylation) in assay [1] is -1.13% [at 31.6 µM]. Further, the activation in assay [2] is -0.885% [at 15.8 µM]. Moreover, the activity change, negative = cytotoxicity was 1.9% [at 31.6 µM] in assay [16], 0.544% [at 15.8 µM] in [5], -1.86% [at 15.8 µM] in assay [18] and -0.712% [at 15.8 µM] in assay [14]. The activity change, negative = cytotoxic was 6.52% [at 15.8 µM] in assay [17] and 4.28% [at 15.8 µM] in [12]. The cytotoxicity in [6] was -0.244% [at 15.8 µM]; in [19] it was -11% [at 15.8 µM]. In addition, the cytotoxicity increase in assay [8] was -9.92% [at 15.8 µM]; in [13], -11.7% [at 15.8 µM]. The viability change, negative = cytotoxic in assay [20] is -6.16% [at 15.8 µM]. In addition, the max response in assay [9] is 3.16%. In [10], the activity change is -8.25% [at 15.8 µM, stronger effect = higher value].
As for `Nc1nc(N)c2nc(CNc3ccc(C(=O)N[C@@H](CCC(=O)O)C(=O)O)cc3)cnc2n1`, the Potency result in [15], in assay [16], in assay [5], in assay [6], in assay [7] and in assay [8] was “inactive” each time. In addition, the Potency entry in assay [18], in assay [20], in assay [12], in assay [19] and in assay [13] was “inactive” throughout. Moreover, the activity change, positive = activation in [4] is -62.3%.
Consider `C=CC(C)(CCC=C(C)C)OC(=O)c1ccccc1` (stereo unspecified), for which the Potency result in assay [15], in [5], in assay [17], in assay [6], in assay [7] and in assay [18] was “inactive” in each case. The Potency result in assay [20], in assay [11], in [12], in assay [19], in [13] and in assay [14] was “inactive” each time. The max response in [9] is -13.6%.
